From the supplement of paper PMC8975748
Structures can show the parent of a compound that is named as a salt. ± gives the standard deviation of the averaged measurements.

How the values were obtained:
[1] = tested on: Saccharomyces cerevisiae BY4741 SeMeCo community; test: mean cell size (pixel area) (pixels); higher = larger cells; conditions: 10 µM; 24 h; SM minimal medium
Procedure, shortened: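 In this assay, mean cell pixel area per well was obtained from automated confocal images of paraformaldehyde-fixed yeast analysed in Harmony. The cells were a Saccharomyces cerevisiae BY4741 community with four plasmids, each complementing one auxotrophy and carrying a fluorescent marker, grown for 24 h in SM medium with drug at a final 10 µM in 384-well plates. Values are averaged across 3 replicates. Same SeMeCo high-content imaging drug screen: Selleck FDA-approved drugs at 10 µM, 24 h in SM medium, 384-well plates, 3 replicates.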

[2] = tested on: Saccharomyces cerevisiae BY4741 SeMeCo community; test: z-score of prototroph abundance vs DMSO median; higher = larger share of this subpopulation than in DMSO controls; conditions: 10 µM; 24 h; SM minimal medium; subpopulation (auxotrophy): Prototroph
Procedure, shortened: (§1)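 Four plasmids, each restoring a single auxotrophy and encoding a distinct fluorescent protein, were carried by a Saccharomyces cerevisiae BY4741 community. After overnight growth to OD600 1.0 and dilution to 0.3, 70 µl per well was grown for 24 h in minimal SM medium on 384-well plates acoustically predosed with library drugs at 10 µM final. Following paraformaldehyde fixation, automated confocal microscopy was used, with single-auxotroph fluorescent strains defining thresholds and autofluorescence correction. Subpopulation abundance was then scored as a z-score against the vehicle-well median.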

[3] = tested on: Saccharomyces cerevisiae BY4741 SeMeCo community; test: z-score of subpopulation abundance vs DMSO median, subpopulation auxotrophic for M; higher = larger share of this subpopulation than in DMSO controls; conditions: 10 µM; 24 h; SM minimal medium; subpopulation (auxotrophy): M
Procedure, shortened: as §1

[4] = tested on: Saccharomyces cerevisiae BY4741 SeMeCo community; test: z-score of subpopulation abundance vs DMSO median, subpopulation auxotrophic for L; higher = larger share of this subpopulation than in DMSO controls; conditions: 10 µM; 24 h; SM minimal medium; subpopulation (auxotrophy): L
Procedure, shortened: as §1

[5] = tested on: Saccharomyces cerevisiae BY4741 SeMeCo community; test: z-score of subpopulation abundance vs DMSO median, subpopulation auxotrophic for U; higher = larger share of this subpopulation than in DMSO controls; conditions: 10 µM; 24 h; SM minimal medium; subpopulation (auxotrophy): U
Procedure, shortened: as §1

[6] = tested on: Saccharomyces cerevisiae BY4741 SeMeCo community; test: z-score of subpopulation abundance vs DMSO median, subpopulation auxotrophic for LM; higher = larger share of this subpopulation than in DMSO controls; conditions: 10 µM; 24 h; SM minimal medium; subpopulation (auxotrophy): LM
Procedure, shortened: as §1

[7] = tested on: Saccharomyces cerevisiae BY4741 SeMeCo community; test: z-score of subpopulation abundance vs DMSO median, subpopulation auxotrophic for HM; higher = larger share of this subpopulation than in DMSO controls; conditions: 10 µM; 24 h; SM minimal medium; subpopulation (auxotrophy): HM
Procedure, shortened: as §1

[8] = tested on: Saccharomyces cerevisiae BY4741 SeMeCo community; test: z-score of subpopulation abundance vs DMSO median, subpopulation auxotrophic for UM; higher = larger share of this subpopulation than in DMSO controls; conditions: 10 µM; 24 h; SM minimal medium; subpopulation (auxotrophy): UM
Procedure, shortened: as §1

[9] = tested on: Saccharomyces cerevisiae BY4741 SeMeCo community; test: z-score of subpopulation abundance vs DMSO median, subpopulation auxotrophic for HL; higher = larger share of this subpopulation than in DMSO controls; conditions: 10 µM; 24 h; SM minimal medium; subpopulation (auxotrophy): HL
Procedure, shortened: as §1

[10] = tested on: Saccharomyces cerevisiae BY4741 SeMeCo community; test: z-score of subpopulation abundance vs DMSO median, subpopulation auxotrophic for HLU; higher = larger share of this subpopulation than in DMSO controls; conditions: 10 µM; 24 h; SM minimal medium; subpopulation (auxotrophy): HLU
Procedure, shortened: as §1

[11] = tested on: Saccharomyces cerevisiae BY4741 SeMeCo community; test: z-score of subpopulation abundance vs DMSO median, subpopulation auxotrophic for HLM; higher = larger share of this subpopulation than in DMSO controls; conditions: 10 µM; 24 h; SM minimal medium; subpopulation (auxotrophy): HLM
Procedure, shortened: as §1

[12] = tested on: Saccharomyces cerevisiae BY4741 SeMeCo community; test: z-score of subpopulation abundance vs DMSO median, subpopulation auxotrophic for HUM; higher = larger share of this subpopulation than in DMSO controls; conditions: 10 µM; 24 h; SM minimal medium; subpopulation (auxotrophy): HUM
Procedure, shortened: as §1

[13] = tested on: Saccharomyces cerevisiae BY4741 SeMeCo community; test: z-score of subpopulation abundance vs DMSO median, subpopulation auxotrophic for LUM; higher = larger share of this subpopulation than in DMSO controls; conditions: 10 µM; 24 h; SM minimal medium; subpopulation (auxotrophy): LUM
Procedure, shortened: as §1

[14] = tested on: Saccharomyces cerevisiae BY4741 SeMeCo community; test: z-score of subpopulation abundance vs DMSO median, subpopulation auxotrophic for HLUM; higher = larger share of this subpopulation than in DMSO controls; conditions: 10 µM; 24 h; SM minimal medium; subpopulation (auxotrophy): HLUM
Procedure, shortened: as §1

[15] = tested on: Saccharomyces cerevisiae BY4741 SeMeCo community; test: z-score of subpopulation abundance vs DMSO median, subpopulation auxotrophic for H; higher = larger share of this subpopulation than in DMSO controls; conditions: 10 µM; 24 h; SM minimal medium; subpopulation (auxotrophy): H
Procedure, shortened: as §1

[16] = tested on: Saccharomyces cerevisiae BY4741 SeMeCo community; test: z-score of subpopulation abundance vs DMSO median, subpopulation auxotrophic for HU; higher = larger share of this subpopulation than in DMSO controls; conditions: 10 µM; 24 h; SM minimal medium; subpopulation (auxotrophy): HU
Procedure, shortened: as §1

| SMILES | mean cell size [1] | z-score of prototroph abundance [2] | z-score of subpopulation abundance [3] | z-score of subpopulation abundance [4] | z-score of subpopulation abundance [5] | z-score of subpopulation abundance [6] | z-score of subpopulation abundance [7] | z-score of subpopulation abundance [8] | z-score of subpopulation abundance [9] | z-score of subpopulation abundance [10] | z-score of subpopulation abundance [11] | z-score of subpopulation abundance [12] | z-score of subpopulation abundance [13] | z-score of subpopulation abundance [14] | z-score of subpopulation abundance [15] | z-score of subpopulation abundance [16] |
| --- | --- | --- | --- | --- | --- | --- | --- | --- | --- | --- | --- | --- | --- | --- | --- | --- |
| O=c1n(CCCN2CCN(c3cccc(Cl)c3)CC2)nc2ccccn12 [Trazodone HCl] | 12.6 ± 0.15 | -0.06 | 2.19 | -1.59 | -0.6 | -0.41 | 0.92 | 0.22 | -0.82 | -0.83 | 0.04 | 0.45 | -0.51 | -0.57 |  |  |
| CCC[C@@H]1C[C@@H](C(=O)N[C@@H]([C@H]2O[C@H](SC)[C@H](O)[C@@H](O)[C@H]2O)[C@@H](C)O)N(C)C1 [Lincomycin Hydrochloride Monohydrate] | 12.3 ± 0.19 | -0.67 | 0.19 | -0.22 |  | -0.56 | -0.07 | 0.42 | -0.46 | 0.91 | -0.3 | -0.11 | 0.4 | 0.63 | -0.54 | 0.41 |
| CC(C)c1nc(N(C)S(C)(=O)=O)nc(-c2ccc(F)cc2)c1/C=C/[C@@H](O)C[C@@H](O)CC(=O)O [Rosuvastatin] |  | -2.69 | -1.77 | 2.53 | -1.39 | 0 | 2.17 | 1 | 5.32 | 1.68 | 3.7 | 2.38 | 1.84 | 2.76 | 4.84 | 1.77 |
| CC(=O)NS(=O)(=O)c1ccc(N)cc1 [Sulfacetamide Sodium] | 12.4 ± 0.26 | -0.69 | 0.42 | -0.02 |  | -0.08 | 0.1 | 0.35 | 0.22 | -0.24 | -0.1 | 0.62 | 0.63 | 0.37 | 0.92 | -0.34 |
| Cc1nccn1CC1CCc2c(c3ccccc3n2C)C1=O (stereo not drawn) [Ondansetron Hydrochloride Dihydrate] | 12.3 ± 0.24 | 0.12 | 0.38 | -0.38 | 1.06 | -0.17 | -0.61 |  | -0.09 | -0.6 | -0.48 | 0.55 | -0.16 |  | -0.54 | 0.2 |
| CCCCCCCN(CC)CCCC(O)c1ccc(NS(C)(=O)=O)cc1 (stereo not drawn) [Ibutilide Fumarate] | 12.5 ± 0.2 | 0.2 | -0.42 | -0.88 | 0.93 | -0.88 |  | 0.25 | -0.89 | -0.63 | -0.14 | 0.49 |  | -0.72 | 0.34 |  |
| O=c1ccc2cc(O)c(O)cc2o1 [Esculetin] | 12.7 ± 0.16 |  | 5.32 | 1.75 | -7.81 | 3.28 |  |  | 2.44 | -3.44 | 1.67 | -4.69 | -3.61 | -0.38 | 3.92 | -7.17 |
| COc1ccc(CCN(C)CCCC(C#N)(c2ccc(OC)c(OC)c2)C(C)C)cc1OC (stereo not drawn) [Verapamil HCl] | 12.6 ± 0.13 | -0.19 | 1.34 | 0.1 | 0.6 | 0 | -0.27 |  | 0.26 | 0.26 | 0.44 | 0.05 | 0.79 | 0.13 | 0.46 |  |
